The results in this text go back to ChEMBL document CHEMBL2218924, “A broad activity screen in support of a chemogenomic map for kinase signalling research and drug discovery” (Biochem J, 2013).

Assay [1] addresses T1, Serine/threonine-protein kinase BRSK1 (Homo sapiens) (UniProt Q8TDC3).
T1 sequence (whole entry): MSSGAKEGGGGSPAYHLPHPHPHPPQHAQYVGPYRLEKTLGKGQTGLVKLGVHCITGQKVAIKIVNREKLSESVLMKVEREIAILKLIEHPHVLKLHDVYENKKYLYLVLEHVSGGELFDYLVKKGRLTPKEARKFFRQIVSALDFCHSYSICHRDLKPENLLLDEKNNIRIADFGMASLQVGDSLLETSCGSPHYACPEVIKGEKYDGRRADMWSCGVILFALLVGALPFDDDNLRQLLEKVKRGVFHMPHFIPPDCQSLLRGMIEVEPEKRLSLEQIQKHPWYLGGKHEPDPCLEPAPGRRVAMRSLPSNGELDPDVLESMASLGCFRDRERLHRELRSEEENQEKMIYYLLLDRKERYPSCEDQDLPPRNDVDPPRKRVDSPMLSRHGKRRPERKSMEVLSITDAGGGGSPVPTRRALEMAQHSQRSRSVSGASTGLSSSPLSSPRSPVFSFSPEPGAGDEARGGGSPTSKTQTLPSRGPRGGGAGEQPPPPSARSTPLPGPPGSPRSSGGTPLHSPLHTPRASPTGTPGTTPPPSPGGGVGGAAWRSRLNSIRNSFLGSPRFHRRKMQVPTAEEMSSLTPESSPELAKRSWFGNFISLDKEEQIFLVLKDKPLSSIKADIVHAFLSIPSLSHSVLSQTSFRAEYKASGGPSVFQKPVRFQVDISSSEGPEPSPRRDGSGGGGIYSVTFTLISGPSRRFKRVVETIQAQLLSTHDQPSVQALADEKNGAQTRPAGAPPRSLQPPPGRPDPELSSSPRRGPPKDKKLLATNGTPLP
As to conditions: at 1 µM.

Assay [2] concerns the target T1, Serine/threonine-protein kinase BRSK1 (Homo sapiens). As to conditions: at 10 µM.
For assay [3], the target named is T2, Serine/threonine-protein kinase BRSK2 (Homo sapiens) (UniProt Q8IWQ3).
T2 sequence (whole entry): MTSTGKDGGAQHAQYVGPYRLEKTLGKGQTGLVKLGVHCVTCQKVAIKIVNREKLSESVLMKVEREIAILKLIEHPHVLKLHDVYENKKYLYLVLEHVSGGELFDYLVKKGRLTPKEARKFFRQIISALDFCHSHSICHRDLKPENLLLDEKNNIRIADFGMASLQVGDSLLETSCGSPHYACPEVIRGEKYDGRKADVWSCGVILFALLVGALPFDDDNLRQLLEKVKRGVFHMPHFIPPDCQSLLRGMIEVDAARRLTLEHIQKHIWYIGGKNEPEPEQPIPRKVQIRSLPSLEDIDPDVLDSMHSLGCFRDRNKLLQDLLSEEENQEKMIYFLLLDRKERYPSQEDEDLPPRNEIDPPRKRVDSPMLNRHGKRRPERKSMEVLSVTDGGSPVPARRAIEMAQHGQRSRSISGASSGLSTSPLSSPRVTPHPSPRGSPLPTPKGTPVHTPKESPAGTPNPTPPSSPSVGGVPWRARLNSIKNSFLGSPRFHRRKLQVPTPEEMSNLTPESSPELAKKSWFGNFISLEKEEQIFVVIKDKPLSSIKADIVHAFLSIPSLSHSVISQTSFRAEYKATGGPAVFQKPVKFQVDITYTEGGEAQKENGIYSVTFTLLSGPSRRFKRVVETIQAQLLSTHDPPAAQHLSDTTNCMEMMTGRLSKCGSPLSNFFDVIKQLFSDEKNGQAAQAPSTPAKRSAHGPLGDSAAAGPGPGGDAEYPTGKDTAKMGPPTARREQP
As to conditions: at 1 µM.

The target of assay [4] is T2, Serine/threonine-protein kinase BRSK2 (Homo sapiens). As to conditions: at 10 µM.
Assay [5] deals with T3, Cyclin-dependent kinase 1/cyclin B1 (Homo sapiens) (UniProt P06493+P14635). As to conditions: at 1 µM.
Assay [6] addresses T3, Cyclin-dependent kinase 1/cyclin B1 (Homo sapiens). As to conditions: at 10 µM.
Assay [7] concerns the target T4, Cyclin-dependent kinase 2/cyclin A (Homo sapiens) (UniProt P24941+P20248+P78396). As to conditions: at 1 µM.
The target in assay [8] is T4, Cyclin-dependent kinase 2/cyclin A (Homo sapiens). As to conditions: at 10 µM.
The target in assay [9] is T5, Cyclin-dependent kinase 2/cyclin E (Homo sapiens) (UniProt P24864+P24941+O96020). As to conditions: at 1 µM.
The target of assay [10] is T5, Cyclin-dependent kinase 2/cyclin E (Homo sapiens). As to conditions: at 10 µM.
Assay [11] concerns the target T6, CDK3/cyclin E (Homo sapiens) (UniProt P24864+O96020+Q00526). As to conditions: at 1 µM.
Assay [12] concerns the target T6, CDK3/cyclin E (Homo sapiens). As to conditions: at 10 µM.
Assay [13] concerns the target T7, Cyclin-dependent kinase 5/CDK5 activator 1 (Homo sapiens) (UniProt Q00535+Q15078). As to conditions: at 1 µM.
For assay [14], the target named is T7, Cyclin-dependent kinase 5/CDK5 activator 1 (Homo sapiens). As to conditions: at 10 µM.
Assay [15] shares this target. As to conditions: at 1 µM. The source holds these as a separate data set.
Assay [16] has the same target. As to conditions: at 10 µM. The source holds these as a separate data set.
Assay [17] concerns the target T8, CDK6/cyclin D3 (Homo sapiens) (UniProt P30281+Q00534). As to conditions: at 1 µM.
Assay [18] concerns the target T8, CDK6/cyclin D3 (Homo sapiens). As to conditions: at 10 µM.
The target of assay [19] is T9, Cyclin-dependent kinase 7/ cyclin H (Homo sapiens) (UniProt P51946+P50613). As to conditions: at 1 µM.
The target in assay [20] is T9, Cyclin-dependent kinase 7/ cyclin H (Homo sapiens). As to conditions: at 10 µM.

T6 sequence (O96020 whole entry, looked up): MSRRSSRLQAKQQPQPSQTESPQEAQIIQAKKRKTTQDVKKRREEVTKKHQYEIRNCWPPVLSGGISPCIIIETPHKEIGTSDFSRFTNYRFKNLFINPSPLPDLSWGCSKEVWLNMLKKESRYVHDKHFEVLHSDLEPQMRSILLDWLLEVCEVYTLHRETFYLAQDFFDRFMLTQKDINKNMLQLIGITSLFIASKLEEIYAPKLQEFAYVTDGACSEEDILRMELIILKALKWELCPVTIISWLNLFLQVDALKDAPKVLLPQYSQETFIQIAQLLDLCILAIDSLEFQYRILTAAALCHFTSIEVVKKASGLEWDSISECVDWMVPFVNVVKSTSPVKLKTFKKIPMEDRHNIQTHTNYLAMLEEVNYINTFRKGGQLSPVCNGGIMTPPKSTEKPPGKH
T6 sequence (P24864 whole entry, looked up): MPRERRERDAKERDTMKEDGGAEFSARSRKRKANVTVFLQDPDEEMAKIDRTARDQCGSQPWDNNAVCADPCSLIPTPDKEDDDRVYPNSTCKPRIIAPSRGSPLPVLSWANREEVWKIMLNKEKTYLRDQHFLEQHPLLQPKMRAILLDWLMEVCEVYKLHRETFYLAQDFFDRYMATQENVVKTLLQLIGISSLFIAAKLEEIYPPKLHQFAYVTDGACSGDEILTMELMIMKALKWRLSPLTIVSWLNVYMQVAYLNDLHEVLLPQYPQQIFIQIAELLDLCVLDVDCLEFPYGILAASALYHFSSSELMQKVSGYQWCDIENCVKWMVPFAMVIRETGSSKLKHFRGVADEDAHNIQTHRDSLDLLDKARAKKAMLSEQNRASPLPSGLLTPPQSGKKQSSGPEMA
T6 sequence (Q00526 whole entry, looked up): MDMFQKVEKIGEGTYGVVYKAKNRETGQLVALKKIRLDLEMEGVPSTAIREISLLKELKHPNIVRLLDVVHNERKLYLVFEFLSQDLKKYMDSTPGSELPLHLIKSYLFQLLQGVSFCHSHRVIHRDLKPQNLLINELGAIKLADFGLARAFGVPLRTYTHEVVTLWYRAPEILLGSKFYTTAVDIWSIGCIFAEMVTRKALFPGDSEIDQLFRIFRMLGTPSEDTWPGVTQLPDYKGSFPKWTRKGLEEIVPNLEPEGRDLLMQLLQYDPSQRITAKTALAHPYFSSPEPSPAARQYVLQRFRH
T7 sequence (Q00535 whole entry): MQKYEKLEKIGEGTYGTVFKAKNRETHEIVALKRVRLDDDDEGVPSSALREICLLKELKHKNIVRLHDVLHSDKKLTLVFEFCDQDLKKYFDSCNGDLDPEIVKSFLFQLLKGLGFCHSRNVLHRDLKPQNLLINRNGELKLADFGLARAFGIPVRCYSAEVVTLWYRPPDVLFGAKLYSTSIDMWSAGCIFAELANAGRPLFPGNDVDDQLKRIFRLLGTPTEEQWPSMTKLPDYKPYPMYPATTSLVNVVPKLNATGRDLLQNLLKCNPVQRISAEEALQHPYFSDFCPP
T7 sequence (Q15078 99-307 partner limits assumed): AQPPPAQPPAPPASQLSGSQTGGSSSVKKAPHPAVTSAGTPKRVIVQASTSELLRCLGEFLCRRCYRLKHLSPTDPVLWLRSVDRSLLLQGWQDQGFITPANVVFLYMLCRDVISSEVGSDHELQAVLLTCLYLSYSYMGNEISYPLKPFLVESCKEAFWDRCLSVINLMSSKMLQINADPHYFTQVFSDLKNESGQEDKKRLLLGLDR
T3 sequence (P06493 whole entry, looked up): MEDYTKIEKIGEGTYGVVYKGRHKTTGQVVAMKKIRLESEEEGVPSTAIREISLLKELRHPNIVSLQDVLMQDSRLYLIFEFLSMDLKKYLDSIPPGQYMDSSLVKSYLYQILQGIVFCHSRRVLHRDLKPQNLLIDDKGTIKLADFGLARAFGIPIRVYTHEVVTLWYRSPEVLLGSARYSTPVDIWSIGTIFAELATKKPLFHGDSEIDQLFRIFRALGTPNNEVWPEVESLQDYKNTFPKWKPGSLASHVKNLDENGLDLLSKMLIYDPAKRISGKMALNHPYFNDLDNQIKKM
T3 sequence (P14635 whole entry, looked up): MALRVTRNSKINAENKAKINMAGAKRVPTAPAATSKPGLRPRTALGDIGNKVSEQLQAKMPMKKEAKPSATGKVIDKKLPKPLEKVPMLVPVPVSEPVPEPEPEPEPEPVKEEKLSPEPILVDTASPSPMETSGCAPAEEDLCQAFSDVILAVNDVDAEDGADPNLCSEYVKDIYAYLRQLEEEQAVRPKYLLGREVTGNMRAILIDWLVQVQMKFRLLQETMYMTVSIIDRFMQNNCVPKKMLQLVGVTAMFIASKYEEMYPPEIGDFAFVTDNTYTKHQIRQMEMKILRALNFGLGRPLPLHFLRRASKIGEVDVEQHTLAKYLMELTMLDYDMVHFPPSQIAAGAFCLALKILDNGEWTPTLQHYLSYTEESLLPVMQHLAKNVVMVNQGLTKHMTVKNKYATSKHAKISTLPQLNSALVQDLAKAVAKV

With `COc1cc2ncnc(Nc3ccc(Oc4ccccc4)cc3)c2cc1OC`, the residual activity in assay [1] was determined as 55%; in assay [2], 60%; in [3], 89%; in [4], 102%; in [5], 99%; in assay [6] it was 102%. For the same molecule, the residual activity in assay [7] amounted to 130%; in assay [8] it was 101%; in [9], 106%; in [10], 106%; in assay [11] it was 94%; in [12], 91%. For the same molecule, the residual activity in assay [13] stood at 108%; in [14], 92%; in assay [15], 98%; in assay [16], 109%; in assay [17], 101%; in assay [18] it was 92%. In addition, the residual activity in assay [19] came out at 98%; in [20], 100%.

Take `CCOc1cc2ncnc(Nc3cccc(Br)c3)c2cc1OCC`: the residual activity was found to be 12% in assay [1]; 15% in assay [2]; 95% in assay [3]; 60% in assay [4]; 93% in assay [5]; 89% in [6]. For the same molecule, the residual activity in assay [7] amounted to 136%; in assay [8] it was 89%; in [9], 92%; in assay [10], 79%; in assay [11], 103%; in assay [12], 87%. The residual activity worked out at 105% in [13]; 97% in [14]; 95% in assay [15]; 81% in [16]; 96% in assay [17]; 88% in [18]. Besides, the figures for the residual activity in [19] and in [20] were 86% and 84%, respectively.

Regarding `O=C1c2ccccc2-[n+]2ccc3c([nH]c4ccccc43)c21`, the residual activity in assay [1] amounted to 75%; in assay [2], 74%; in assay [3], 112%; in assay [4], 89%; in assay [5], 112%; in [6], 107%. Also, the residual activity in assay [7] came to 84%; in [8], 77%; in assay [9] it was 92%; in [10], 97%; in assay [11], 87%; in [12], 81%. Also, the residual activity was found to be 72% in assay [13]; 82% in assay [14]; 108% in assay [15]; 82% in assay [16]; 87% in assay [17]; 82% in assay [18]. The residual activity stood at 99% in assay [19] and 83% in assay [20].

Turning to `Cc1nc2cc3nc(-c4cccs4)cnc3cc2n1C`, the residual activity in assay [1] is 68%; in [2], 75%; in assay [3], 102%; in assay [4] it was 105%; in assay [5], 109%; in assay [6] it was 79%. Also, the residual activity in [7] was 144%; in [8], 91%; in assay [9] it was 115%; in assay [10], 104%; in assay [11], 109%; in [12], 99%. Further, the residual activity in [13] came out at 91%; in assay [14], 109%; in assay [15] it was 106%; in [16], 99%; in [17], 107%; in assay [18], 93%. Also, the residual activity amounted to 82% in assay [19] and 102% in assay [20].

Take `Oc1n[nH]c2nnc(-c3c(-c4ccccc4)nn4ccccc34)cc12`: the residual activity was determined as 88% in [1]; 76% in [2]; 112% in assay [3]; 83% in assay [4]; 109% in [5]; 105% in assay [6]. Besides, the residual activity in assay [7] came out at 89%; in assay [8], 86%; in [9], 89%; in assay [10] it was 93%; in assay [11] it was 84%; in [12], 87%. Moreover, the residual activity is 96% in [13]; 103% in assay [14]; 105% in [15]; 82% in assay [16]; 89% in assay [17]; 83% in assay [18]. The residual activity in assay [19] was 89%; in assay [20], 86%.

As for `COc1cc2ncnc(N3CCN(C(=O)Nc4ccc(Oc5ccccc5)cc4)CC3)c2cc1OC`, the residual activity in assay [1] was found to be 79%; in assay [2], 91%; in [3] it was 113%; in [4], 126%; in assay [5] it was 119%; in assay [6], 109%. For the same molecule, the residual activity stood at 117% in assay [7]; 92% in assay [8]; 98% in [9]; 96% in assay [10]; 79% in [11]; 75% in [12]. For the same molecule, the residual activity in assay [13] is 95%; in assay [14] it was 55%; in assay [15], 108%; in assay [16], 75%; in assay [17], 82%; in assay [18], 86%. Moreover, the figures for the residual activity in assay [19] and in assay [20] were 90% and 93%, respectively.
